FBW7 activator – human FBW7 E3 ligase activation, primary screen. actives 0.13% (n = 650,000). Q969H0. AlphaScreen FBW7–phospho-cyclin E peptide binding, activator screen. normalized activity (activation), % at 26.1 µM. AID 1259310; in the data active = normalized activity above about 1.9%;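 note: purified mutant Fbw7 with reduced substrate affinity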
Target sequence (Q969H0 whole entry, looked up): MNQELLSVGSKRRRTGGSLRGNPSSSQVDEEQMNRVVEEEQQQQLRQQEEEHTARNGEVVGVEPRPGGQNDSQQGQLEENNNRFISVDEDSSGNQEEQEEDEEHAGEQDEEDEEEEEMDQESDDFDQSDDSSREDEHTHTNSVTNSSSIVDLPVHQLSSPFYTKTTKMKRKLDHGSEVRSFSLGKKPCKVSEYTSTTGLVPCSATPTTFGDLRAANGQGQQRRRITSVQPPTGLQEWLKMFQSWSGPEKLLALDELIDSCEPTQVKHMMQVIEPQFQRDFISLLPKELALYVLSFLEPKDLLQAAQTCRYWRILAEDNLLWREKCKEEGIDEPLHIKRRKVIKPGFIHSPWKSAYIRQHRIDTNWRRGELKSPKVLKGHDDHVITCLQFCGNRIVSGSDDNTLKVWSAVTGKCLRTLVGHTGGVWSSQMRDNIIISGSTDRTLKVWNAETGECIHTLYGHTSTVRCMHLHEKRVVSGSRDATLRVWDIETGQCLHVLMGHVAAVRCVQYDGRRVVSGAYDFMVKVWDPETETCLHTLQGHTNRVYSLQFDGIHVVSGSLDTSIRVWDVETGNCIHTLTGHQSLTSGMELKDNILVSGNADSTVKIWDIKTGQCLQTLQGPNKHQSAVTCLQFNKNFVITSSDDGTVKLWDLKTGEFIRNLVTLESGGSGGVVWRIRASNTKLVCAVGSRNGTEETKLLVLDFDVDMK
TEAD-YAP block – TEAD-YAP interaction inhibition; HEK-TIYL cells, TEAD-Gal4/YAP UAS-luciferase luminescence; inhibition, % at 9.12 µM; actives 1.4% (n = 640,000); AID 1259422; in the data active = inhibition above about 32%;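 note: 0% = median of test compound wells and 100% = reference inhibitor wells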
GPR151 activ – activators of human GPR151; actives 1% (n = 650,000); activation, % at 11.2 µM; PathHunter beta-arrestin GPR151 cells, luminescence; AID 1508602; in the data active = activation above about 4.9%;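 note: 0% = median of compound wells and 100% = cells with positive control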
MITF inh – inhibitors of human MITF | O75030 | AlphaScreen MITF homodimerization, bead proximity signal | inhibition, % at 2.6 µM | actives 0.91% (n = 650,000) | AID 1259374; in the data active = inhibition above about 50%;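 note: 0% = vehicle wells with protein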
GPR151 confirm – confirmation of human GPR151 activators; shares compounds with GPR151 activ; GPR151 PathHunter beta-arrestin cells, luminescence, 90 min; % of EA-reagent control over plate median; activation, % at 11.2 µM; 6,700 tested, under 10 active; AID 1508609;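 active = mean percent activation across replicates above the confirmation screen cutoff of 4.91%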
GPR119 ag – counter-screen for GPR151 activators: effect on human GPR119; AID 1508611; shares compounds with GPR151 activ; activation, % at 11.2 µM; GPR119 PathHunter beta-arrestin cells, luminescence, 90 min; 0 = compound-well median, 100 = enzyme-acceptor control; actives 0.3% (n = 6,700);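 active = mean percent activation in the counterscreen above 29.09%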;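 note: counterscreen on off-target GPR119 to flag nonselective hits from the GPR151 activator screen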
Starred values were filed as active, the others as inactive; . = no result given; ! = a repeat was not active. The list is not random: actives were taken first. Their share in the collection is about 3.5%.

SMILES | FBW7 activator | TEAD-YAP block | GPR151 activ | MITF inh | GPR151 confirm | GPR119 ag
CCOC(=O)C1CCN(C(=O)Nc2ccc(Cl)cc2Cl)CC1 | -0.1 | -1.9 | 5.4* | -8.2 | 0.0 | -2.0
N#Cc1c(NC(=O)CN2CCN(c3ccccc3F)CC2)sc2c1CCCC2 | -0.1 | -15.8 | 6.6* | -4.1 | 0.4 | 8.2
O=C(CN1CCN(C(=O)c2ccco2)CC1)NN(Cc1ccccc1)c1ccccc1 | 0.0 | 2.8 | 5.4* | 34.5 | 0.1 | -5.5
CCn1c2ccccc2c2cc(/C=N/O)ccc21 | 0.7 | 11.7 | 0.0 | 13.8 | . | .
CC(C)N1CCc2c(sc(NC(=O)Cc3ccccc3)c2C(N)=O)C1 | 0.6 | -14.5 | -0.2 | 2.4 | . | .
Cn1cnnc1SCC(=O)Nc1ccc(/C=C\c2ccccc2)cc1 | 0.2 | -19.8 | -0.1 | 11.3 | . | .
O=C(Nc1ccc2ccccc2c1)c1ccc(Cl)cc1 | 0.0 | -48.7 | 5.2* | 3.4 | -0.1 | -8.0
CCC(C)C(NC(=O)OC(C)(C)C)C(=O)NC(CC(C)C)C(=O)NC(CCC(=O)OCc1ccccc1)C(N)=O (stereo unspecified) | 0.0 | 3.6 | -0.6 | -0.6 | . | .
COC(=O)c1cc(-c2ccccc2)n(CC(=O)O)c1C | 0.1 | -26.2 | 5.5* | -6.7 | -0.9 | -8.6
Cc1c(NC(=O)CSc2ccc(C(C)(C)C)cc2)c(=O)n(-c2ccccc2)n1C | 0.0 | 10.1 | 8.2* | 10.8 | -0.1 | 0.2
COc1cccc(C(=O)NNC(=O)c2ccc(S(=O)(=O)N3CCCCC3)cc2)c1 | 0.3 | -15.1 | -0.3 | 9.9 | . | .
O=C(Nc1ccon1)c1sc2cc(F)ccc2c1Cl | 0.7 | -41.4 | -2.2 | 10.3 | . | .
CCCc1nc2ccccc2c(=O)n1-c1c(C)n(C)n(-c2ccccc2)c1=O | -0.1 | -4.5 | 6.8* | 4.0 | -0.4 | -11.9
O=C(Nc1nccs1)c1ccc(-n2ncc3cc(Nc4ccccc4Cl)ccc32)nc1 | 0.0 | -10.5 | -0.5 | 2.1 | . | .
CCN(CC)c1ccc(/C=N\NC(=O)c2ccc(O)cc2)c(O)c1 | -0.1 | -6.5 | 0.1 | 16.0 | . | .
O=c1nc2s/c(=C/c3cccs3)c(=O)n2nc1Cc1ccc(F)cc1 | -1.8 | 11.9 | 5.0* | 7.6 | -0.3 | -4.8
COc1ccc(CCNc2nc(-c3ccc(OC)cc3)ncc2C)cc1 | 0.0 | 0.2 | 0.4 | -3.3 | . | .
CC(=O)N(C1=C(Nc2ccccc2)C(=O)c2ccccc2C1=O)c1ccccc1 | -0.4 | 8.6 | -2.3 | 20.8 | . | .
Cc1cccc(OCCCN2CCOCC2)c1C | 0.0 | 9.4 | 5.1* | -7.2 | -1.2 | -7.7
CC1(C)Cc2ccccc2/C(=C/C(=O)Nc2ccc(Cl)cc2)N1 | 0.1 | -1.9 | -0.9 | 5.4 | . | .
N#Cc1ccccc1OCC(=O)N=Nc1c(O)[nH]c2ccccc12 | -0.2 | -14.4 | 6.0* | 5.0 | -0.7 | -2.8
COc1ccc(C)cc1-n1cnc2cc(C(=O)O)ccc21 | 0.1 | -3.7 | 7.7* | 3.8 | -0.6 | 2.7
O=C1CC(N2CCN(c3ccc([N+](=O)[O-])cc3)CC2)C(=O)N1c1ccc(OC(F)(F)F)cc1 (stereo unspecified) | 0.0 | 10.1 | 0.6 | 3.8 | . | .
C=CCn1c(C)cn2c3c(=O)n(Cc4cc(C)ccc4C)c(=O)n(C)c3nc12 | -0.1 | 5.6 | -0.1 | 7.9 | . | .
O=C(c1ccc(Cl)cc1Cl)N1CCc2c([nH]c3ccccc23)C1c1ccc(Cl)cc1 (stereo unspecified) | 0.0 | 0.8 | 0.6 | -3.1 | . | .
CCOC(=O)C1=C(C)N=c2s/c(=C\c3ccc(Br)o3)c(=O)n2C1c1ccc(OC(C)C)cc1 (stereo unspecified) | -0.1 | -7.2 | 5.0* | 13.8 | 0.9 | -7.0
NC(=O)c1cccc(N)c1 | 0.1 | -8.9 | 6.2*! | -6.7 | 0.0 | 0.7
O=S(=O)(c1ccc(F)cc1)N1CCN(C2CCCCCC2)CC1 | 0.0 | -8.7 | -1.0 | 31.7 | . | .
CCC(CC)CN1CCc2nnc(CCNC(=O)COc3ccccc3)n2CC1 | 0.8 | 3.0 | 5.1* | 14.7 | 0.9 | 6.7

Screens (PubChem BioAssay)
